Test results from PubChem BioAssay (NCI).
About 79,000 compounds went through this panel and 15% of them were active in at least one assay; those are over-represented in the sample as a whole. Active and inactive are the calls of the source. Cut-off read from the data, not from the text of the source: active = growth inhibition above about 70%; inactive = the rest.

How the values were obtained:
[1] = NCI Yeast Anticancer Drug Screen. Data for the rad52 strain (AID 147);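 note: 0% = growth of vehicle-treated control cultures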; settings: S. cerevisiae rad52 mutant growth inhibition, stronger effect = higher value
Procedure, shortened: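 Compounds are applied to a genetically defined yeast strain lacking normal DNA damage repair, and inhibition of growth is expressed relative to cultures given vehicle only.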

[2] = NCI Yeast Anticancer Drug Screen. Data for the rad50EPP+ strain (AID 151);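 note: 0% = growth of vehicle-treated control cultures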; settings: S. cerevisiae rad50 mutant strain, stronger effect = higher value
Procedure, shortened: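 Compounds were applied to the rad50EPP+ yeast strain, which bears a defined DNA repair alteration, and growth inhibition was determined relative to vehicle-treated cultures.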

[3] = NCI Yeast Anticancer Drug Screen. Data for the mgt1 strain (AID 153); settings: S. cerevisiae mgt1 mutant growth inhibition, stronger effect = higher value
Procedure, shortened: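 Strain: mgt1 yeast, one of a set carrying defined DNA damage repair or cell cycle control alterations. Compound-treated growth compared with vehicle.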

[4] = NCI Yeast Anticancer Drug Screen. Data for the rad50 strain (AID 155);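 note: 0% = growth of vehicle-only cultures of the same strain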; settings: S. cerevisiae rad50 strain growth inhibition, stronger effect = higher value
Procedure, shortened: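 Relative growth inhibition (compound vs vehicle) was measured in yeast with a defined repair-gene alteration.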

[5] = NCI Yeast Anticancer Drug Screen. Data for the mec2-1 strain (AID 157); settings: S. cerevisiae mec2-1 strain, stronger effect = higher value
Procedure, shortened: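 Strain: mec2-1 (DNA repair/cell cycle alteration). Compound exposure, then growth measured; inhibition expressed relative to vehicle.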

[6] = NCI Yeast Anticancer Drug Screen. Data for the sgs1 mgt1 strain (AID 161);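 note: 0% = growth of cultures given vehicle only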; settings: S. cerevisiae sgs1 mgt1 strain, stronger effect = higher value
Procedure, shortened: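 Inhibition of yeast growth, normalised to vehicle-treated controls, is reported for a strain bearing genetic alterations in DNA damage repair.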

[7] = NCI Yeast Anticancer Drug Screen. Data for the CLN2oe strain (AID 163);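 note: 0% = growth of vehicle-only control cultures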; settings: S. cerevisiae CLN2oe strain, stronger effect = higher value
Procedure, shortened: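 Growth of a genetically modified yeast strain is measured after compound exposure and compared with cultures given vehicle alone.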

[8] = NCI Yeast Anticancer Drug Screen. Data for the cln2 rad14 strain (AID 165);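 note: 0% = growth equal to vehicle treated cultures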; settings: S. cerevisiae cln2 rad14 strain, stronger effect = higher value
Procedure, shortened: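 Compounds are applied to the cln2 rad14 yeast strain, and growth is then compared with that of vehicle-treated cultures to give inhibition.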

[9] = NCI Yeast Anticancer Drug Screen. Data for the bub3 strain (AID 167); settings: S. cerevisiae bub3 mutant strain, stronger effect = higher value
Procedure, shortened: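 Screening used yeast with an engineered genetic alteration affecting cell cycle control. Compound-exposed cultures were compared with vehicle cultures, and reduced growth was taken as inhibition.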

[10] = NCI Yeast Anticancer Drug Screen. Data for the mlh1 strain (AID 171);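 note: 0% = growth of vehicle-treated control cultures of the same strain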; settings: S. cerevisiae mlh1 strain growth inhibition, stronger effect = higher value
Procedure, shortened: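 Growth of the mutant yeast strain after compound exposure, expressed as inhibition relative to vehicle-only controls.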

[11] = NCI Yeast Anticancer Drug Screen. Data for the sgs1 strain (AID 173);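 note: 0% = growth of vehicle-only control cultures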; settings: S. cerevisiae sgs1 mutant, stronger effect = higher value
Procedure, shortened: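 Growth of a yeast strain bearing a defined genetic alteration is measured after compound treatment. Inhibition is expressed relative to vehicle-only controls.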

[12] = NCI Yeast Anticancer Drug Screen. Data for the mlh1 rad18 strain (AID 175); settings: S. cerevisiae mlh1 rad18 strain growth inhibition, stronger effect = higher value
Procedure, shortened: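 Read-out is yeast growth inhibition, calculated against vehicle-only controls. The compound was applied to a strain engineered with DNA damage repair alterations.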

[13] = NCI Yeast Anticancer Drug Screen. Data for the rad18 strain (AID 177); settings: S. cerevisiae rad18 mutant growth inhibition, stronger effect = higher value
Procedure, shortened: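 Growth of the mutant yeast strain after compound exposure, normalised to vehicle-only cultures.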

[14] = NCI Yeast Anticancer Drug Screen. Data for the wt1 strain (AID 149);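 note: 0% = growth of vehicle-treated wt1 cultures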; settings: S. cerevisiae wt1 strain (SPY 50644) growth inhibition, stronger effect = higher value
Procedure, shortened: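 Using yeast strain wt1, compound-induced growth inhibition was determined against vehicle-treated cultures.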

[15] = NCI Yeast Anticancer Drug Screen. Data for the rad14 strain (AID 159);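 note: 0% = growth of vehicle-treated control cultures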; settings: S. cerevisiae rad14 strain growth inhibition, stronger effect = higher value
Procedure, shortened: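 Screen for anticancer potential: a yeast strain altered in DNA damage repair is grown with compound, and reduced growth is quantified against vehicle controls.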

[16] = NCI Yeast Anticancer Drug Screen. Data for the wt2 strain (AID 169);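 note: 0% = growth of vehicle-treated yeast cultures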; settings: S. cerevisiae wt2 strain growth inhibition, stronger effect = higher value
Procedure, shortened: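 This strain belongs to a panel of yeast strains with defined genetic alterations in DNA damage repair or cell cycle control. Compounds are applied, and growth inhibition is measured against vehicle-treated cultures.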

[17] = at 5.0 µM (retest, dose inferred, filed as 0.5)
[18] = at 50.0 µM (retest, dose inferred, filed as 5.0)

Measured: growth inhibition

CCOP(=O)(OCC)/C(C#N)=C/c1ccc(-c2ccc(F)cc2F)o1
active: [4]; [17] 75% | [4]; [18] 99% | [5]; [18] 99% | [5]; at 50.0 µM 70.8% | [6]; [18] 99% | [8]; [18] 99% | [9]; [18] 99% | [9]; at 50.0 µM 74.8% | [12]; [18] 99%
inactive: [1]; at 1.2 µM 2% | [1]; at 3.7 µM 4% | [1]; at 11.0 µM 4% | [1]; at 33.0 µM 4% | [1]; at 100.0 µM 4% | [2]; at 1.2 µM 0% | [2]; at 3.7 µM 1% | [2]; at 11.0 µM 3% | [2]; at 33.0 µM 0% | [2]; at 100.0 µM 5% | [3]; at 1.2 µM -5% | [3]; at 3.7 µM -4% | [3]; at 11.0 µM 0% | [3]; at 33.0 µM -10% | [3]; at 100.0 µM 0% | [4]; at 1.2 µM 2% | [4]; at 3.7 µM 2% | [4]; at 11.0 µM -9% | [4]; at 33.0 µM 3% | [4]; at 50.0 µM 39.8% | [4]; at 100.0 µM 5% | [5]; at 1.2 µM 2% | [5]; at 3.7 µM -4% | [5]; [17] 19% | [5]; at 11.0 µM -4% | [5]; at 33.0 µM -6% | [5]; at 100.0 µM -1% | [6]; [17] 35% | [6]; at 50.0 µM 63.1% | [7]; at 1.2 µM -1% | [7]; at 3.7 µM 1% | [7]; at 11.0 µM -6% | [7]; at 33.0 µM -7% | [7]; at 100.0 µM -1% | [8]; [17] 16% | [8]; at 50.0 µM 60.6% | [9]; at 1.2 µM -7% | [9]; at 3.7 µM -1% | [9]; [17] 26% | [9]; at 11.0 µM 4% | [9]; at 33.0 µM -3% | [9]; at 100.0 µM -2% | [10]; at 1.2 µM -1% | [10]; at 3.7 µM -7% | [10]; at 11.0 µM 3% | [10]; at 33.0 µM 0% | [10]; at 100.0 µM -1% | [11]; at 1.2 µM -2% | [11]; at 3.7 µM -4% | [11]; at 11.0 µM -3% | [11]; at 33.0 µM -4% | [11]; at 100.0 µM -1% | [12]; [17] 60% | [12]; at 50.0 µM 41.4% | [13]; at 1.2 µM -3% | [13]; at 3.7 µM -2% | [13]; at 11.0 µM -2% | [13]; at 33.0 µM -19% | [13]; at 100.0 µM 2%

CC1=CN2C(c3ccccc3)=NON(c3ccc(C)cn3)C2C=C1 (stereo not drawn)
inactive: [14]; at 1.2 µM -3% | [14]; at 3.7 µM -3% | [14]; at 11.0 µM -3% | [14]; at 33.0 µM -3% | [14]; at 100.0 µM -5% | [2]; at 1.2 µM 6% | [2]; at 3.7 µM 1% | [2]; at 11.0 µM 0% | [2]; at 33.0 µM -2% | [2]; at 100.0 µM -11% | [3]; at 1.2 µM -2% | [3]; at 3.7 µM 0% | [3]; at 11.0 µM -2% | [3]; at 33.0 µM -1% | [3]; at 100.0 µM -3% | [4]; at 1.2 µM 6% | [4]; at 3.7 µM 2% | [4]; [17] -5% | [4]; at 11.0 µM -6% | [4]; at 33.0 µM 1% | [4]; [18] 12% | [4]; at 50.0 µM -4.35% | [4]; at 100.0 µM -11% | [5]; at 1.2 µM -3% | [5]; at 3.7 µM -2% | [5]; [17] -24% | [5]; at 11.0 µM -3% | [5]; at 33.0 µM -2% | [5]; [18] -21% | [5]; at 50.0 µM 19.8% | [5]; at 100.0 µM -4% | [15]; at 1.2 µM 4% | [15]; at 3.7 µM 0% | [15]; at 11.0 µM -4% | [15]; at 33.0 µM -2% | [15]; at 100.0 µM -9% | [6]; [17] -15% | [6]; [18] 20% | [6]; at 50.0 µM 18% | [8]; [17] -23% | [8]; [18] -17% | [8]; at 50.0 µM -12.7% | [9]; at 1.2 µM -2% | [9]; at 3.7 µM -2% | [9]; [17] -25% | [9]; at 11.0 µM -6% | [9]; at 33.0 µM -4% | [9]; [18] 10% | [9]; at 50.0 µM 46% | [9]; at 100.0 µM -4% | [16]; at 1.2 µM -7% | [16]; at 3.7 µM -7% | [16]; at 11.0 µM -10% | [16]; at 33.0 µM -13% | [16]; at 100.0 µM -7% | [10]; at 1.2 µM 0% | [10]; at 3.7 µM -2% | [10]; at 11.0 µM -3% | [10]; at 33.0 µM -1% | [10]; at 100.0 µM -4%
